Hck Nef HTS = inhibitors of Nef-activated human Hck kinase, primary screen, biochemical, Z-Lyte FRET, 384-well, Hck-YEEI; Tyrosine-protein kinase HCK (Homo sapiens), P08631; Recombinant Hck-YEEI plus Nef, Z-Lyte FRET kinase assay; inhibition, % at 20 µM; 0.68% of 220,000 active; AID 463187, 2010;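 active = Hck-Nef kinase inhibition above about 50%, limit read from the data; inactive = inhibition below that limit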
14-3-3 Bad inh = inhibitors of 14-3-3 zeta/Bad binding, primary screen, biochemical, TR-FRET, bovine 14-3-3 zeta. TR-FRET 14-3-3zeta/Dy647-pBad peptide displacement, 1 h. inhibition, % at 21.7 µM. 0.71% of 220,000 active. AID 781, 2007;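 active = inhibition above about 70%, limit read from the data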
Target sequence (P63103 whole entry, looked up): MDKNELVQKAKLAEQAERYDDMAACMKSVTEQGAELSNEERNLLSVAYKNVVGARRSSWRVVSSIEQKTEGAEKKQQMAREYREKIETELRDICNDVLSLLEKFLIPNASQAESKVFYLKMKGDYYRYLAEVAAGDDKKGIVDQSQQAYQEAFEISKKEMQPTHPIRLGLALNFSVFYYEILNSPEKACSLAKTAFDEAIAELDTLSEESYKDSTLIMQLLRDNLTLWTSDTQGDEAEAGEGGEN
Mcl1-Bid inh = Mcl-1/Bid binding inhibitors, primary screen, biochemical, TR-FRET, 1536-well. AID 1021, 2008. TR-FRET Mcl-1/Bid-Dy647 peptide binding. 0.97% of 220,000 active. inhibition, % at 21.7 µM;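 active = compounds that cut the binding signal by more than half at the single screening dose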;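 note: His-tagged Mcl-1 with europium anti-His antibody binding Bid BH3 peptide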
Target sequence (Q07820 whole entry, looked up): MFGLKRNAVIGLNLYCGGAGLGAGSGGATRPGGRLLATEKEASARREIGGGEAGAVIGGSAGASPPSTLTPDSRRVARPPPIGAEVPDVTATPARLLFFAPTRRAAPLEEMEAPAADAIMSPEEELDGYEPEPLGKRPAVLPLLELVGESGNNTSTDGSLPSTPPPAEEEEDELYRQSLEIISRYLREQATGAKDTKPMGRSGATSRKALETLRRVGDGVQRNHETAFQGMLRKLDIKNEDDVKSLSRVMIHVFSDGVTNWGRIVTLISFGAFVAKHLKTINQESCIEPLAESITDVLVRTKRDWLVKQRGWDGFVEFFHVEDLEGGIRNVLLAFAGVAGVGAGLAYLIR
Mcl-1 Bim block = inhibitors of Bim peptide binding to Mcl-1, primary screen, biochemical, bead-based flow cytometry, multiplex; Induced myeloid leukemia cell differentiation protein Mcl-1 (Homo sapiens), Q07820; Bim peptide-Mcl-1 binding; inhibition, % at 10 µM; 0.1% of 190,000 active; in the data active = inhibition above about 40%
Pf gamet viab = late stage P. falciparum gametocyte viability inhibitors, primary screen, ATP luminescence, HTS; inhibition, % at 10.9 µM; P. falciparum stage V gametocytes, 24 h; AID 743093, 2013; 0.065% of 150,000 active;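 active = inhibition above the mean plus 3 SD of compounds within the control limits, set per campaign, cut at about 38% in these data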
Mcl1 Noxa PPI = Mcl-1/Noxa binding inhibitors, primary screen, biochemical, TR-FRET, 1536-well; Induced myeloid leukemia cell differentiation protein Mcl-1 (Homo sapiens), Q07820; TR-FRET Mcl-1/Noxa peptide binding, 2 h; inhibition, % at 21.7 µM; 1.5% of 220,000 active; AID 1022, 2008;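 active = compounds that cut the protein-peptide binding signal by more than 50% relative to plate controls in a single-dose test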;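 note: His-tagged Mcl-1 with rhodamine Noxa BH3 peptide and terbium anti-His antibody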
Hits are given with their value; – = inactive; · = no result given; [ ] = dose if it differs, or a comment. Most compounds without a hit are left out; they make up all but 2.9% or so of the library.

SMILES	Hck Nef HTS	14-3-3 Bad inh	Mcl1-Bid inh	Mcl-1 Bim block	Pf gamet viab	Mcl1 Noxa PPI
Oc1c(Cl)cc(Cl)cc1Sc1cc(Cl)cc(Cl)c1O	–	79	99	–	·	117
C=C(C)C(=O)Nc1cccc(C2=NOC3(C2)C[C@H](C(N)=O)N(C(=O)CC#N)C3)c1 (some centres undefined)	–	–	–	·	·	–
CC(=O)Nc1cc(C(F)(F)F)ccc1N1CCOCC1	–	–	–	–	·	–
O=C(N/N=C\C=C\c1ccco1)c1cc(-c2ccc3ccccc3c2)n[nH]1	–	–	–	–	·	93.2
Clc1ccc(N/N=C/c2ccncc2)cc1Cl	–	–	–	–	·	51
CC1CCN(CC(=O)NCCc2ccc(F)cc2)CC1	–	–	–	–	–	–
COc1cc(C(=O)Nc2nc(-c3ccc(F)cc3)cs2)ccc1OCC(=O)N1CCOCC1	–	–	–	–	–	–
COc1cc(/C=N/NC(=O)C(=O)NCc2ccco2)cc(Cl)c1O	–	–	–	·	–	62
COCCCN(C(=O)c1cc2c(s1)CCC2)c1c(N)n(Cc2ccccc2)c(=O)[nH]c1=O	–	–	–	–	–	53
Cc1ccc(C)c(N2CCN(C(=O)CSc3ccsc3[N+](=O)[O-])CC2)c1	–	–	–	–	–	–
Cc1cc(NC(=O)COc2ccccc2)ccc1Cl	·	·	·	·	–	·
O=C(/C=C/c1ccc(Cl)c([N+](=O)[O-])c1)Nc1ccc(N2CCCC2)cc1	–	–	–	–	–	75.0
COc1ccccc1CN=C1NC(=O)C(CC(=O)Nc2ccc(OC)c(OC)c2)S1 (centres undefined)	–	–	–	–	–	–
CCc1ccc(S(=O)(=O)Nc2cc(SCC(=O)O)c(O)c3ccccc23)cc1	–	–	–	–	–	56
Nc1c(O)ccc2c1C(=O)c1ccccc1C2=O	–	–	–	–	–	77.5
CN1CCN(c2nc3c(c(=O)[nH]c(=O)n3C)n2CCSc2nnnn2-c2ccccc2)CC1	–	–	–	·	–	–
CCCCC(CC)C(=O)Nc1cccc(SC)c1 (centres undefined)	–	–	–	–	–	–
Cc1cc(NCCCN2CCOCC2)n2c(nc3ccccc32)c1C#N	75	–	–	–	–	–
Nc1ccc(Sc2ccc([N+](=O)[O-])cc2)cc1	–	–	–	–	–	–
Cc1nc2scc(-c3ccccc3)c2c(=O)n1N=C1C=CC(=O)C=C1	–	–	–	–	–	63
Cc1cc(NC(=O)CSc2nnc(C3COc4ccccc4O3)o2)no1 (centres undefined)	–	–	–	–	–	–
CC(=O)Oc1ccc(C(c2ccc(OC(C)=O)cc2)c2ccccn2)cc1	–	–	87	–	·	–
O=C1NC(=NCc2ccccc2)S/C1=C/c1ccc(O)cc1	–	–	–	–	·	–
COC(=O)c1ccc(N2CCCCC2)c(N)c1	–	–	–	–	–	–
Fc1cccc2sc(Nc3nc4cc5c(cc4s3)OCO5)nc12	–	–	–	–	–	–
SMILES	Hck Nef HTS	14-3-3 Bad inh	Mcl1-Bid inh	Mcl-1 Bim block	Pf gamet viab	Mcl1 Noxa PPI
CCOc1ccc(S(=O)(=O)NCc2ccc(Cl)cc2)c2cccnc12	–	–	–	–	–	–
COc1ccc(NC(C)C(=O)Nc2ccc(C#N)cc2)cc1Cl (centres undefined)	–	–	88.9	–	–	92.3
CCN(CC)CCNC(=O)c1ccc(NC(=O)c2cccc(S(=O)(=O)Nc3ccc(C)cc3)c2)cc1	–	–	–	–	–	–
COc1cc(/C=C(/NC(C)=O)C(=O)O)cc(Cl)c1OCc1ccc(Br)cc1	–	–	–	·	–	102
O=C(C1=C(O)C(=O)N(c2ncccn2)C1c1ccc(Cl)c(Cl)c1)c1ccco1 (centres undefined)	–	–	–	–	·	–
O=[N+]([O-])c1cccc(N=Cc2sc3ccccc3c2O)c1	–	84.5	–	–	·	59.1
COc1cccc(C(=O)Nc2cc(Cl)c(O)c(Cl)c2)c1	–	–	–	·	–	98.2
Fc1cc(F)c2nc(Nc3nc4cc5c(cc4s3)OCO5)sc2c1	–	95[fluorescence artefact?]	91	–	–	99
COc1ccc(N2CCN(c3cnc4ccccc4n3)CC2)cc1	–	–	–	–	–	59
O=c1c([N+](=O)[O-])c(NC2CCCCC2)c2ccccc2n1-c1ccccc1	–	–	–	–	·	–
COc1cccc(C2NC(=O)NC(C)=C2C(=O)Nc2ccc(C)cc2)c1OC (centres undefined)	–	–	–	–	–	–
CN(C)c1ccc(NC(=O)Nc2cccc(Cl)c2)cc1	–	–	–	–	–	76
COc1ccc(N2C(=O)C3CCCN3C2=O)cc1 (centres undefined)	–	–	–	–	–	102
CN1CCN(c2nc(-c3ccccc3)nc(-c3ccccc3)c2C#N)CC1	–	–	–	–	–	–
N=c1c(C(=O)NCC2CCCO2)cc2c(=O)n3ccccc3nc2n1Cc1cccnc1 (centres undefined)	128	–	–	–	–	–
CC1CCCC(C)N1CC(O)COc1ccc(Cl)cc1 (centres undefined)	–	–	–	–	–	–
O=C1c2ccccc2C(=O)N1/N=C/c1ccc(O)c(O)c1	–	–	–	–	·	71.6
O=C(NCc1cccnc1)c1c(O)c2cccc3c2n(c1=O)CCC3	–	–	–	–	·	–
O=C(COC(=O)c1ccc(NS(=O)(=O)c2cccs2)cc1)NCc1ccco1	57.3	–	–	·	·	107.4
O=C(CN1CCCCC1)N1c2ccccc2CCc2ccccc21	–	–	–	–	·	–
Cc1cc(-c2ccccc2)c2c3c(c(-c4ccccc4)n2n1)c(=O)n(C)c(=O)n3C	–	–	–	–	·	·
O=C1Nc2ccccc2S/C1=C/c1cccs1	–	–	–	·	–	–
CN(C)C=Nc1nc2ccccc2nc1N1CCCC1	–	–	–	–	–	–
Cc1noc2ncnc(SCc3ccc(C(F)(F)F)cc3)c12	–	–	69	·	–	–
O=C1NN(c2ccccc2)C(=O)/C1=C\c1cccc(OC(=O)c2cccs2)c1	–	–	–	–	–	57
O=C(Nc1ccc(F)cc1)N1CCCN(c2ccc(C(F)(F)F)cn2)CC1	–	–	83	·	–	–
COC(=O)C(NC=O)C(O)(Cc1ccccc1)C(F)(F)F (centres undefined)	–	–	–	–	·	–
COc1ccc(-c2nc3ccccc3c(=O)n2CCOc2cccc(C)c2C)cc1	–	–	95.2	–	–	–
